Experimental data from publication PMC12136788.
The full ranking holds about 5,800 sequences; the median of “enrichment r” is about 0.68, and the highest 2% start at about 11. Not all results are given here.

T1: UNK ZnF1-6 (called full-length) (human, UniProt Q9C0B0 30-357)
T1 sequence: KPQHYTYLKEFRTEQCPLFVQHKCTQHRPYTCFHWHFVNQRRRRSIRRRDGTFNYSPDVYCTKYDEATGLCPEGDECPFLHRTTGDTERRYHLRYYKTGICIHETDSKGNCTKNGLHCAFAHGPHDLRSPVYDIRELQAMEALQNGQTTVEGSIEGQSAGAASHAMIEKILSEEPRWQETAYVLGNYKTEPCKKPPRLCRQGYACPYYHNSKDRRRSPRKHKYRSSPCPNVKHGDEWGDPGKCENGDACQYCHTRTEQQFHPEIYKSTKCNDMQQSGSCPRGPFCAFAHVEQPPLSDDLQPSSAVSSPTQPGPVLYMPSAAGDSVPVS

B1: chr14:81473690:81473791:-|3pUTR|ENSG00000071537|msi1|total|mutant (ssRNA)
RNA: GGGAGUUCUACAGUCCGACGAUCCAGUGUUUUGGAAGUAUGCAUGCAGGCCUAUAAAUGAAAAACACAAUUCUUUAUGUGUACCGCAUGUGUAUUAAUGUCUAACUACAUACGCAAAAACUUCCUUUACAGAGGUUCGGACUACAACAGAGGAUUGAGCAUCA
B2: chr3:124966548:124966651:-|3pUTR|ENSG00000173706|unk|FALSE|bound_elsewhere (ssRNA)
RNA: GGGAGUUCUACAGUCCGACGAUCAGGAAGAAUGCAAAGUUCAGUAUUUCAAUACUUUGUAUUUUACUUGAAAUUACCCUUAGUAGCAUCUUUUUUUUCCUGUCUGAAAGCUUUUGUGUGGAUGAGAAGGGACAUUUCAUUUCCCAACAGAGGAUUGAGCAUCA
B3: chr1:225419324:225419425:-|CDS|ENSG00000143815|msi1|FALSE|unique (ssRNA)
RNA: GGGAGUUCUACAGUCCGACGAUCUUACAUAGCAACACAGUAUAGCCUUCGUCCAAGAAGAGAAGAAGUCAAAUUAAAAGAAAUAGAUUCUAAGGAAGAAAAAUACGUUGCAAAAGAACUGGCAGUGAGAACCUUUGAAGUGACCAACAGAGGAUUGAGCAUCA
B4: chr16:18841627:18841728:-|CDS|ENSG00000157106|msi1|FALSE|bound_elsewhere (ssRNA)
RNA: GGGAGUUCUACAGUCCGACGAUCUACAAUUAAUCGCCAAGAAACACCCCGGUUCCAUGCUCGACACUAUUCUGUAACACCACUAGGAACAAGAUCAGGACUAAUCCAGUGGGUAGAUGGAGCCACACCCUUAUUUGGUCUUUACAACAGAGGAUUGAGCAUCA
B5: chr15:65058426:65058617:-|CDS|ENSG00000103710|control|control|control (ssRNA)
RNA: GGGAGUUCUACAGUCCGACGAUCCUGAACUGGGCCCAUGCCUUCCUGGUGGUGUACAGCGUCGACAGCCGCCAGAGCUUUGAUAGCAGCAGCAGCUACCUGGAGCUGCUUGCCUUGCACGCGAAGGAGACACAGCGCAGCAUCCAACAGAGGAUUGAGCAUCA
B6: chr8:28970260:28970371:+|CDS|ENSG00000147421|unk|total|mutant (ssRNA)
RNA: GGGAGUUCUACAGUCCGACGAUCUCUUCCUCUACAGCUACAGCUUCCACACAGACGCAGCAUUCGGGAAUGUCCCCGUCACCCCGCAACAGUUAUGAUACUUCCCCACAGCCUUGCACUACCAAUCAAAAUGGGAGGGAGAAUCAACAGAGGAUUGAGCAUCA
B7: chr1:13148904:13149928:-|three_prime_utr|ENSG00000280267|control|control|control (ssRNA)
RNA: GGGAGUUCUACAGUCCGACGAUCCCUGGACCUGAGUGGCAUCAGACUGACCAAUUACAGUCUUGUGCCUCUCCAAAUUCUCCUAGAAAAAGUUGCAGCCACCCUUGAGUACCUGGAUUUAGAUGACUGUGGCAUCAUAGACUCCAACAGAGGAUUGAGCAUCA
B8: chr14:63372511:63372612:-|3pUTR|ENSG00000154001|unk|total|mutant (ssRNA)
RNA: GGGAGUUCUACAGUCCGACGAUCUGGGGAUGAGGGUGGGAUGGGAAAGGGAUGUAUGGAUGUUAUUGGCAUUUUUAAGUGUUCCGAGUUUUUUGGGGUUUGGGGUGGUUUUUUUUCCUUGUUUUCCUUUUUUCCUUUUAAUUGCAACAGAGGAUUGAGCAUCA
B9: chr5:74627411:74627511:-|3pUTR|ENSG00000171617|msi1_unk|total|mutant (ssRNA)
RNA: GGGAGUUCUACAGUCCGACGAUCUUUGUAAAACUGUUAUUUUUUUUUUUUUCACAAUGUGAAACUGAAGGUCAAUAAAUUAUCCGAGAUUUUCUCUUCAUUAUGUGUGUGGGUCUUCAUUUGAAUAAGACACAAUUUGAGGCACAACAGAGGAUUGAGCAUCA
B10: chr10:68442948:68443070:-|CDS|ENSG00000138346|unk|total|mutant (ssRNA)
RNA: GGGAGUUCUACAGUCCGACGAUCCCCAAUUGUGAUGCUGCCCAAAACCGAAGAAGAAACCCAGCAUCUGAAGCAAACACACUCCGAAUAUUUCAGCCUUUGGUGUCUAAUGUUAACCCUGGAGUCACAAUCGAAGGAUAAUAACAACAGAGGAUUGAGCAUCA
B11: ENSG00000127995:stop:overlap|stop_codon|ENSG00000127995|stop_codon|NA|stop_codon (ssRNA)
RNA: GGGAGUUCUACAGUCCGACGAUCUAGCUGCAUUUUUUUGUGGACUCCUCAUCUUAUCAUCCAUUCAAGAUAAAUCAAAACAUUAGGUUCCAAAAAUUCUAAAAAACCUAAACUCUUCAGGCUACCUUUGUGUGUCUCUAGAAGCAACAGAGGAUUGAGCAUCA
B12: chr12:13219749:13219850:+|3pUTR|ENSG00000134531|unk|total|mutant (ssRNA)
RNA: GGGAGUUCUACAGUCCGACGAUCACAACAGUGGAUGGGGAGGAAGAACAGACUUUUGAGCUCUUCCCAAUACCGGAAUGUGUCCGUUCUAAAAAUUUUCUUAAGUUGUUUGCUUGGAACUCAGAGUAUAUUUUUCCAUACGAACAACAGAGGAUUGAGCAUCA
B13: chr10:128098466:128098636:-|3pUTR|ENSG00000148773|msi1|total|mutant (ssRNA)
RNA: GGGAGUUCUACAGUCCGACGAUCUCCUUUCCUUUCUGAAAAUAAAGUUUUGUGCUUUGGAGAAUGACUCGUGAGCACAUCUUCCGGGACCAAGAGUGACUUUCUGUAAGGAGUGACUCGUGGCUUGCCUUGGUCUCUUGGGAACAACAGAGGAUUGAGCAUCA
B14: chr7:137014887:137014989:+|CDS|ENSG00000181072|unk|total|mutant (ssRNA)
RNA: GGGAGUUCUACAGUCCGACGAUCGCUACUUGGCUACUGAUCCGAGAACGCAAAAUGAAUAACUCAACAAACUCCUCUAACAACCGCCUGGCUCUUACAAGUCCUUAUAAGACAUUUGAAGUGGUGUUUAUUGUCCUGGUGGCUCAACAGAGGAUUGAGCAUCA
B15: chr17:8173470:8173636:-|3pUTR|ENSG00000179029|msi1|total|mutant (ssRNA)
RNA: GGGAGUUCUACAGUCCGACGAUCUGUUUGUCUGUAUCGUCAGGUGGGAUAAUCCUUACCUGUUCCUCCUCCGGAGGGCAGAUCCGAACAUGAUGAUUGGAGAUGCAUGAAACGUGAUUAACGUCUCUGCGUAAUCAGGACUUGCAACAGAGGAUUGAGCAUCA
B16: ENSG00000124766:be:win_3601|3pUTR|ENSG00000124766|bound_else_gene|NA|bound_elsewhere_windowed (ssRNA)
RNA: GGGAGUUCUACAGUCCGACGAUCUGUACUGCGUUUUUCAUUCUUGUAUUUGACUAUUUAAUCCUUUCUACUUGUCGCUAAAUAUAAUUGUUUUAGUCUUAUGGCAUGAUGAUAGCAUAUGUGUUCAGGUUUAUAGCUGUUGUGCAACAGAGGAUUGAGCAUCA
B17: ENSG00000198589:be:win_7751|CDS|ENSG00000198589|bound_else_gene|NA|bound_elsewhere_windowed (ssRNA)
RNA: GGGAGUUCUACAGUCCGACGAUCAAGUGCAUUCCCAGUGCUUUGUCAUCACUUCAGACAACCGCUAUAUUCUCGUCUGUGGCUUCUGGGAUAAAAGUUUCAGAGUCUAUUCUACAGACACAGGAAGAUUGAUCCAAGUGGUGUCAACAGAGGAUUGAGCAUCA
B18: ENSG00000198589:be:win_2051|CDS|ENSG00000198589|bound_else_gene|NA|bound_elsewhere_windowed (ssRNA)
RNA: GGGAGUUCUACAGUCCGACGAUCUACUGACUAUGCAUGAGGAUGACAAUCUAAUGGAUGUCCUACAGCUGCUUGUUGCAUUAAUGUCAGAACACCCUAACUCUAUGAUUCCUGCUUUUGACCAAAGGAAUGGGUUACGUGUUACAACAGAGGAUUGAGCAUCA
B19: chr17:42842016:42842117:+|3pUTR|ENSG00000131467|msi1|FALSE|unique (ssRNA)
RNA: GGGAGUUCUACAGUCCGACGAUCUUACUGUUUCUUUCCUCUGUGGGGCAUUGGAUCCUCCCACAGUUGCCCUGGUGAUGACUUAGGGCUUCCCAUCUGUGUACAUCCCACUUUGAAUCUUGAUCGUGACAAGAAAUACCUUAGCAACAGAGGAUUGAGCAUCA
B20: chr6:132296306:132296407:-|3pUTR|ENSG00000079931|msi1|FALSE|unique (ssRNA)
RNA: GGGAGUUCUACAGUCCGACGAUCAUGGGAAACAUAGAAAUGGUAUGUAUUAAUAACUGAUCAUAGGCUGAGGAGAAAAAAUGUAGCUGGCUGCAAACCCAGUGCUGUGAGGUGACUUAUAUGAGGUUCCAGAUCAAAGACAGGCAACAGAGGAUUGAGCAUCA
B21: chr2:69942770:69942871:+|3pUTR|ENSG00000059728|unk|total|mutant (ssRNA)
RNA: GGGAGUUCUACAGUCCGACGAUCUGUUUCCAGAUGUUUCUUUAUGUAAAUAUGACGCCAAUGUAAAUCCUGUGUCAAGAUCACCGAGAAUGGUGCUUUUUACUACAGUCCGCACAUGCAUUUUCCGAAACUACUACAUGUUUUCAACAGAGGAUUGAGCAUCA
B22: ENSG00000107863:be:win_51|CDS|ENSG00000107863|bound_else_gene|NA|bound_elsewhere_windowed (ssRNA)
RNA: GGGAGUUCUACAGUCCGACGAUCCAAGGCCUGCGAGGUCUCAAAAAAUAAAGAUGGAAAAGAACAAAGUGAAACUGUAUCACUGUCUGAAGAUGAAACAUUCUCCUGGCCAGGUCCCAAAACAGUUACGUUGAAAAGAACAUCCAACAGAGGAUUGAGCAUCA

target: T1, UNK ZnF1-6 (called full-length); test: nsRBNS (natural sequence RNA bind-n-seq); RBNS binding buffer (assumed for nsRBNS): 25 mM Tris pH 7.5, 150 mM KCl, 3 mM MgCl2, 0.01% Triton X-100, 500 ug/ml BSA, 20 U/ml SUPERase-In, 4 C; UNK is unkempt and MSI1 is Musashi-1; names of the RNAs are library labels; protein concentration not given here; high values mean tight binding

Row | Binder | binding signal [enrichment R]
1 | B1 | 0.563
2 | B2 | 1.1
3 | B3 | 0.538
4 | B4 | 0.869
5 | B5 | 0.597
6 | B6 | 0.625
7 | B7 | 0.577
8 | B8 | 1.7
9 | B9 | 0.75
10 | B10 | 0.471
11 | B11 | 0.828
12 | B12 | 0.58
13 | B13 | 0.483
14 | B14 | 0.461
15 | B15 | 0.686
16 | B16 | 0.795
17 | B17 | 0.285
18 | B18 | 0.35
19 | B19 | 0.557
20 | B20 | 0.863
21 | B21 | 0.355
22 | B22 | 0.505
